# Data published in PubChem BioAssay (Tox21).
# Values joined by “and” are separate entries in the source; they are usually repeats but may differ in a detail not shown here. Identical values can stand only once. Records with an inconclusive call do not appear. Active and inactive are the calls of the source. The call rests on the fitted dose curve.
# Target: Acetylcholinesterase (Homo sapiens) (UniProt P22303)
# Assay: Acetylcholinesterase (AChE) small molecule antagonists: colormetric cell-based qHTS assay (AID 1347395); further: nearly all actives have a fitted effect of over 30% in size
# Settings: SH-SY5Y cells AChE activity, colorimetric (Ellman); series mostly up to 115 µM; activity, negative = inhibition: at the top concentration
# Method in brief: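 SH-SY5Y cells attached overnight, exposed to compound 30 min at 37 C, then given DTNB/acetylthiocholine; after 90 min at 37 C, colorimetric thiocholine read gives cellular AChE activity.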
# On the % scale 0 is the no-effect control and ±100 the full control effect.
# Chain of Acetylcholinesterase (Homo sapiens) (P22303 whole entry, looked up): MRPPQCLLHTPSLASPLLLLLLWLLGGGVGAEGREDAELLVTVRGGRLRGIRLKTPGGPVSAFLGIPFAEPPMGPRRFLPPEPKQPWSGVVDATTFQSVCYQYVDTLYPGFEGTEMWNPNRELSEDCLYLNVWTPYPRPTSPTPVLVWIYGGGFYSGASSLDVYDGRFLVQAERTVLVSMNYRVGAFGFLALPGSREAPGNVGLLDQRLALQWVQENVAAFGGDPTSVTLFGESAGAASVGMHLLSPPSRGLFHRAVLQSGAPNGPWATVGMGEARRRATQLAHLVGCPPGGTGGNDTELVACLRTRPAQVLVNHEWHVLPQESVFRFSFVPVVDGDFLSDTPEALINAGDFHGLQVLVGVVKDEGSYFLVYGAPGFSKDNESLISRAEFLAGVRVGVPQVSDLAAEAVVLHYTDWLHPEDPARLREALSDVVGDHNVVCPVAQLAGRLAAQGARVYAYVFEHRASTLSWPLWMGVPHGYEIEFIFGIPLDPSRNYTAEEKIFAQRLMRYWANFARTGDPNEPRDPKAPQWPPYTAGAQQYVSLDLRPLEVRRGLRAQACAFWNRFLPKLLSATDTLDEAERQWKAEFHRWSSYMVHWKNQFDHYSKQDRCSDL
Structure (SMILES),"activity, negative = inhibition",Potency,outcome
CC(CO)Oc1ccccc1 (stereo unspecified),0.5% (inactive),,
N[C@@H](Cc1ccc(O)cc1)C(=O)O,-0.421% [at 10.5 µM] (inactive),,
CCCCCCCCC/C=C/CC1CC(=O)OC1=O (stereo unspecified),,inactive,
Cc1cccc(C)c1OCC(=O)N[C@@H](Cc1ccccc1)[C@@H](O)C[C@H](Cc1ccccc1)NC(=O)[C@H](C(C)C)N1CCCNC1=O,2.22% [at 52.9 µM] (inactive),,
NCCN,,,inactive
CC(C)(C)c1ccc(O)c(O)c1,,inactive,
Cc1[nH]nc2c1N=C(c1ccccc1Cl)c1cc([N+](=O)[O-])ccc1N2,-5.25% (inactive),,
CC(C)(C)N,-0.953% (inactive),,
O=C(Cl)c1cc(Cl)cc(Cl)c1,2.58% (inactive),,
CC1=CCC2CC1C2(C)C (stereo unspecified),,inactive,
CCCCCCCCCCCCCO,,inactive,
NC[C@H]1O[C@H](O[C@H]2[C@H](O)[C@@H](O[C@H]3O[C@H](CO)[C@@H](O)[C@H](N)[C@H]3O)[C@H](N)C[C@@H]2N)[C@H](N)[C@@H](O)[C@@H]1O,1.64% [at 23.6 µM] (inactive),,
CC(C)(C)c1ccc(C(O)CCCN2CCC(C(O)(c3ccccc3)c3ccccc3)CC2)cc1 (stereo unspecified),-0.264% [at 52.9 µM] (inactive),,
FC(F)(F)c1ccc(Cl)c(Cl)c1,,inactive,
CCC(C)COC(C)=O (stereo unspecified),1.57% (inactive),,
COc1cccc(OC)c1O,-0.862% (inactive),,

# Target: Acetylcholinesterase (Homo sapiens) (UniProt P22303)
# Assay: Acetylcholinesterase (AChE) small molecule antagonists: enzyme-based qHTS assay (AID 1347397); further: nearly all actives have a fitted effect of over 55% in size
# Settings: Potency: AChE enzyme activity inhibition; outcome: AChE enzyme activity inhibition; series mostly up to 115 µM; activity change, negative = inhibition: at the top concentration
# Method in brief: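 Human recombinant acetylcholinesterase; substrate acetylthiocholine; thiocholine quantified with DTNB (colorimetric). Compound preincubation 30 min RT; reaction 10 min RT.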
Structure (SMILES),Potency,"activity change, negative = inhibition",outcome
Nc1ccc(O)c(C(=O)O)c1,inactive,,
CC(C)c1cccc(C(C)C)c1N,,0.0534% (inactive),
c1ccc(SSc2ccccc2)cc1,,-0.772% (inactive),
O=C=Nc1cccc(C(F)(F)F)c1,,-2.32% (inactive),
CC1=CCC(C(C)(C)O)CC1 (stereo unspecified),inactive,,
C[C@]12CCC(=O)C=C1CC[C@@H]1[C@@H]2CC[C@@]2(C)[C@H]1CC[C@]2(O)C(=O)CO,,0.415% [at 53 µM] (inactive),
CC(C)[N+](C)(CCOC(=O)C1c2ccccc2Oc2ccccc21)C(C)C,inactive,,
CC(C)(C)[C@@H](O)[C@@H](Cc1ccc(Cl)cc1)n1cncn1,inactive,,
C[N+](C)(C)CC(O)CCl (stereo unspecified),,1.29% (inactive),
CC1C(C)(C)C2=C(C(=O)CCC2)C1(C)C (stereo unspecified),,2.46% (inactive),
ON=C1CCCCC1,inactive,,
O=S(=O)(O)CCCN1CCOCC1,,-1.26% (inactive),
COc1ccc(C(=O)N2CCN(CC(=O)N3CCOCC3)CC2)cc1,,0.945% [at 53 µM] (inactive),
Nc1cc(N)cc(C(=O)O)c1,,4.67% (inactive),
CN1C(=O)c2ccccc2C1=O,,2.11% (inactive),
CCCCCCCCC1CO1 (stereo unspecified),,-0.29% (inactive),
CC(CO)Oc1ccccc1 (stereo unspecified),,0.306% (inactive),
CCCCCCCCC/C=C/CC1CC(=O)OC1=O (stereo unspecified),inactive,,
NCCN,,,inactive
CC(C)(C)c1ccc(O)c(O)c1,inactive,,
Cc1[nH]nc2c1N=C(c1ccccc1Cl)c1cc([N+](=O)[O-])ccc1N2,,9.97% (inactive),
CC(C)(C)N,,1.96% (inactive),
CCCCCCCCCCCCCO,inactive,,
NC[C@H]1O[C@H](O[C@H]2[C@H](O)[C@@H](O[C@H]3O[C@H](CO)[C@@H](O)[C@H](N)[C@H]3O)[C@H](N)C[C@@H]2N)[C@H](N)[C@@H](O)[C@@H]1O,,0.27% [at 23.6 µM] (inactive),
FC(F)(F)c1ccc(Cl)c(Cl)c1,inactive,,
CCC(C)COC(C)=O (stereo unspecified),,0.817% (inactive),
COc1cccc(OC)c1O,,1.49% (inactive),

# Target: Acetylcholinesterase (Homo sapiens) (UniProt P22303)
# Assay: Acetylcholinesterase (AChE) small molecule antagonists: fluorescence cell-based qHTS assay (AID 1347398); further: nearly all actives have a fitted effect of over 50% in size; further: potency means the concentration at half of the fitted maximal effect
# Settings: SH-SY5Y cells; Potency: AChE activity; outcome: AChE activity; series mostly up to 115 µM; activity change, negative = inhibition: at the top concentration
# Method in brief: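 Thiocholine generated from acetylthiocholine by SH-SY5Y cell AChE is detected with Thiolite Green (Ex/Em 490/520 nm) after 40 min at room temperature, following 30 min compound pretreatment at 37 C.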
Structure (SMILES),Potency,"activity change, negative = inhibition"
CCCCCCCCCCCCc1ccccc1O,inactive,
COCCOCCOCCOCCO,,0.153% (inactive)
CCCCCCCCOC(=O)c1ccc(O)cc1,inactive,
CCn1nc(C(=O)O)c(=O)c2cc3c(cc21)OCO3,,0.27% [at 53.7 µM] (inactive)
Nc1ccc(Cl)c(N)c1,inactive,
CS(=O)(=O)c1ccc([C@@H](O)[C@@H](CF)NC(=O)C(Cl)Cl)cc1,,5.09% [at 53.7 µM] (inactive)
CCCCCCCC/C=C\CCCCCCCCOCCO,,-8.55% (inactive)
NC(=NCCCCCCN=C(N)/N=C(\N)Nc1ccc(Cl)cc1)/N=C(\N)Nc1ccc(Cl)cc1,11.1 µM (active) and 17.7 µM (active) and 16.2 µM (active),
N[C@@H](Cc1ccc(O)cc1)C(=O)O,,10.1% [at 10.5 µM] (inactive)
Cc1cccc(C)c1OCC(=O)N[C@@H](Cc1ccccc1)[C@@H](O)C[C@H](Cc1ccccc1)NC(=O)[C@H](C(C)C)N1CCCNC1=O,,0.0768% [at 53.7 µM] (inactive)
O=C(Cl)c1cc(Cl)cc(Cl)c1,,1.96% (inactive)
CC1=CCC2CC1C2(C)C (stereo unspecified),inactive,
CC(C)(C)c1ccc(C(O)CCCN2CCC(C(O)(c3ccccc3)c3ccccc3)CC2)cc1 (stereo unspecified),,4.57% [at 53.7 µM] (inactive)

# Target: Acetylcholinesterase (Homo sapiens) (UniProt P22303)
# Assay: Acetylcholinesterase (AChE) small molecule antagonists: enzyme-based qHTS assay with human liver microsomes (AID 1347399); further: nearly all actives have a fitted effect of over 60% in size
# Settings: Potency: qHTS inhibition; outcome: qHTS inhibition; series mostly up to 115 µM; activity change, negative = inhibition: at the top concentration
# Method in brief: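 Recombinant human AChE (50 mU/mL in the enzyme mix) and human liver microsomes (0.25 mg/mL final) were preincubated with compound and NADPH (0.25 mg/mL final) for 30 min at 37 C. Acetylthiocholine/DTNB was then added; thiocholine was read colorimetrically after 10 min at room temperature.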
Structure (SMILES),Potency,"activity change, negative = inhibition",outcome
CCCCCCCCCCCCc1ccccc1O,inactive,,
Nc1ccc(O)c(C(=O)O)c1,inactive,,
CC(C)c1cccc(C(C)C)c1N,,-0.611% (inactive),
c1ccc(SSc2ccccc2)cc1,,-3.94% (inactive),
O=C=Nc1cccc(C(F)(F)F)c1,,2.45% (inactive),
CC1=CCC(C(C)(C)O)CC1 (stereo unspecified),inactive,,
C[C@]12CCC(=O)C=C1CC[C@@H]1[C@@H]2CC[C@@]2(C)[C@H]1CC[C@]2(O)C(=O)CO,,2.85% [at 53 µM] (inactive),
COCCOCCOCCOCCO,,0.0799% (inactive),
CCCCCCCCOC(=O)c1ccc(O)cc1,inactive,,
CC(C)[N+](C)(CCOC(=O)C1c2ccccc2Oc2ccccc21)C(C)C,inactive,,
CC(C)(C)[C@@H](O)[C@@H](Cc1ccc(Cl)cc1)n1cncn1,inactive,,
C[N+](C)(C)CC(O)CCl (stereo unspecified),,1.01% (inactive),
Nc1ccc(Cl)c(N)c1,inactive,,
CC1C(C)(C)C2=C(C(=O)CCC2)C1(C)C (stereo unspecified),,0.657% (inactive),
ON=C1CCCCC1,inactive,,
O=S(=O)(O)CCCN1CCOCC1,,1.22% (inactive),
COc1ccc(C(=O)N2CCN(CC(=O)N3CCOCC3)CC2)cc1,,0.117% [at 53 µM] (inactive),
Nc1cc(N)cc(C(=O)O)c1,,-2.31% (inactive),

Structure (SMILES),Potency,"activity change, negative = inhibition",outcome
CN1C(=O)c2ccccc2C1=O,,-1.51% (inactive),
CCCCCCCCC1CO1 (stereo unspecified),,-0.485% (inactive),
NC(=NCCCCCCN=C(N)/N=C(\N)Nc1ccc(Cl)cc1)/N=C(\N)Nc1ccc(Cl)cc1,inactive,,
CC(CO)Oc1ccccc1 (stereo unspecified),,-1.49% (inactive),
CCCCCCCCC/C=C/CC1CC(=O)OC1=O (stereo unspecified),inactive,,
Cc1cccc(C)c1OCC(=O)N[C@@H](Cc1ccccc1)[C@@H](O)C[C@H](Cc1ccccc1)NC(=O)[C@H](C(C)C)N1CCCNC1=O,,-0.771% [at 53 µM] (inactive),
NCCN,,,inactive
CC(C)(C)c1ccc(O)c(O)c1,inactive,,
Cc1[nH]nc2c1N=C(c1ccccc1Cl)c1cc([N+](=O)[O-])ccc1N2,,16.7% (inactive),
CC(C)(C)N,,-1.53% (inactive),
O=C(Cl)c1cc(Cl)cc(Cl)c1,,1.21% (inactive),
CC1=CCC2CC1C2(C)C (stereo unspecified),inactive,,
CCCCCCCCCCCCCO,inactive,,
NC[C@H]1O[C@H](O[C@H]2[C@H](O)[C@@H](O[C@H]3O[C@H](CO)[C@@H](O)[C@H](N)[C@H]3O)[C@H](N)C[C@@H]2N)[C@H](N)[C@@H](O)[C@@H]1O,,3.75% [at 23.6 µM] (inactive),
FC(F)(F)c1ccc(Cl)c(Cl)c1,inactive,,
CCC(C)COC(C)=O (stereo unspecified),,-1.2% (inactive),
COc1cccc(OC)c1O,,-9.04% (inactive),
